Test results reported in PubChem BioAssay (NCI).
About 83,000 compounds went through this panel and 20% of them were active in at least one assay; those are over-represented in the sample as a whole.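 Method: cells in 96-well plates; compound added at one concentration; 48 h incubation; percent growth measured; values under 10 scored active.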 A number with no mark means an inactive call. The source made the active and inactive calls.

Columns and labels:
Assay in all cases: NCI-60 one-dose screen, 48 h (100 = growth as untreated, 0 = no growth, -100 = all killed)
Conditions in all cases: 10 µM unless noted
[1] = test system: NCI-H23 lung
[2] = test system: NCI-H226 lung
[3] = test system: NCI-H322M lung
[4] = test system: HOP-62 NSCLC
[5] = test system: NCI-H460 lung
[6] = test system: HOP-92 NSCLC
[7] = test system: NCI-H522 lung
[8] = test system: A549/ATCC NSCLC
[9] = test system: 786-0 renal
[10] = test system: DU-145 prostate
[11] = test system: K-562 leukemia
[12] = test system: MALME-3M melanoma
[13] = test system: MDA-MB-231 breast
[14] = test system: RXF 393 renal
[15] = test system: SF-268 CNS
[16] = test system: SF-295 CNS
[17] = test system: SF-539 CNS
[18] = test system: UACC-257 melanoma
[19] = test system: M14 melanoma

Row | SMILES | growth [1] | growth [2] | growth [3] | growth [4] | growth [5] | growth [6] | growth [7] | growth [8] | growth [9] | growth [10] | growth [11] | growth [12] | growth [13] | growth [14] | growth [15] | growth [16] | growth [17] | growth [18] | growth [19]
1 | Cc1cc(C(c2ccccc2)c2ccccc2)ccc1NS(=O)(=O)c1ccccc1 | 86.2% | 102% | 119% | 110% | 93.2% | 95.8% | 83.7% | 87.9% | 102% | 102% | 65.1% | 130% | 88.5% | 102% | 85.9% | 109% | 98.4% | 118% | 108%
2 | CN1CCN(C(=O)[C@]23CCC(C)(C)C[C@@H]2C2=CC[C@@H]4[C@@]5(C)Cc6c([nH]c7ccccc67)C(C)(C)[C@@H]5CC[C@@]4(C)[C@]2(C)CC3)CC1 | 93.3% | 86.9% | 88.6% | 80% | 75.8% | 70.7% | 78.2% | 69.4% | 74.4% | 84.6% | 66.1% | 90.2% | 79% | 80.1% | 84.6% | 92.2% | 76.7% | 86.1% | 78%
3 | N#Cc1c(-c2ccc(C(F)(F)F)cc2)cc(N2CC(O)C2)n2c1nc1ccccc12 | 67.7% | 16.9% | 60.8% | 7.8% (active) | 27.8% | -3.02% (active) | 34.7% | 48.1% | 20.7% | 71.4% | 110% | -3.85% (active) | 39.2% | 21.5% | 32.7% | 28.1% | 36.2% | 51.9% | 80.6%
4 | CN1CCN(c2ccc(Nc3ncc(Cl)c(NC[C@@H]4CCCO4)n3)cc2)CC1 | 15.8% | 8.99% (active) | 35.9% | 7.27% (active) | 13.2% | 3.21% (active) | 25.6% | 22.8% | 26% | 23% | 27.2% | 27.4% | 17.8% | -31.7% (active) | 24.6% | 31.3% | -6.55% (active) | 44.7% | 21.7%
5 | CC1(C)C(=O)/C(=C\c2cccnc2)C[C@]2(C)[C@H]3CC=C4[C@@H]5C[C@@](C)(C(=O)O)CC[C@]5(C)CC[C@@]4(C)[C@]3(C)CC[C@@H]12 | 102% | 92.9% | 93.1% | 96.6% | 101% | 88.9% | 87.1% | 78.8% | 101% | 104% | 80.7% | 126% | 101% | 92.2% | 98.9% | 93.9% | 101% | 87.7% | 100%
6 | CN1CCN(C(=O)[C@@]2(C)CC[C@]3(C)CC[C@]4(C)C(=CC[C@@H]5[C@@]6(C)C/C(=C/c7ccncc7)C(=O)C(C)(C)[C@@H]6CC[C@]54C)[C@@H]3C2)CC1 | 59.3% | 88.6% | 79.7% | 68.4% | 24.4% | 34.3% | 69% | 45.9% | 58.4% | 76.1% | 7.71% (active) | 42.3% | 69.4% | 46.3% | 67.9% | 63.6% | 57.7% | 40.8% | 49.8%
7 | O=C(NC1CCOCC1)c1ccc2c(c1)CN(c1ncc(Cc3cccc(-n4cccn4)c3)s1)CC2 | 57.7% | 62% | 87.8% | 104% | 79.9% | 44.9% | 38.8% | 76% | 68.7% | 88.2% | 58.7% | 64.1% | 37.1% | 73.7% | 80.4% | 62.5% | 64.2% | 62.6% | 64%
8 | C=C1c2c(C)nn(-c3ccc(N)cc3)c2N(C)C23CC1C1(C)c4c(C)nn(-c5ccc(N)cc5)c4N(C)C(C)(CC12)C3 (centres undefined) | 93.6% | 71.2% | 92.1% | 88.3% | 57.2% | 90.2% | 62.3% | 50.1% | 81.1% | 81.4% | 42.9% | 102% | 89.2% | 71.7% | 76.5% | 52.5% | 100% | 72.5% | 61.6%
9 | CSc1nc2sc3cc(Cl)ccc3n2c(=N)c1C#N | 82.2% | 57% | 107% | 119% | 92.7% | 77% | 94.3% | 62.3% | 47.6% | 96.1% | 110% | 40.1% | 72.8% | -0.36% (active) | 47.3% | 26.1% | 70.2% | 45.7% | 82.4%
10 | CN(C)c1ccc2cc(-c3ccc(Cl)c(Cl)c3)c(N)nc2c1 | 15.4% | 42.3% | 54.6% | 66.2% | 27.6% | 28% | 22% | 32.9% | 55.4% | 56.2% | 12.1% | 29.8% | 63.1% | 63% | 50.1% | 11.9% | 48.5% | 21.3% | 25.5%
11 | COc1ccc(Oc2nc(Nc3ccc(N4CCOCC4)nc3)ncc2NC(=O)c2cc(OC)cc(OC)c2)cc1 | 97.9% | 65% | 88% | 82.6% | 82.3% | 82.8% | 52.1% | 84.6% | 67.4% | 89.6% | 49.8% | 107% | 81.9% | 58.6% | 82.2% | 83.7% | 78.2% | 89.7% | 72.8%
12 | NC(=S)c1csc(CCNC(=O)c2ccccc2)n1 | 100% | 116% | 108% | 109% | 109% | 97.3% | 106% | 90.1% | 98.2% | 129% | 110% | 125% | 107% | 128% | 111% | 96.9% | 114% | 94.2% | 110%
13 | CCN(CC)CCOC(=O)Nc1ccccc1Cl | 105% | 88.1% | 92.7% | 102% | 104% | 82% | 68.9% | 98.7% | 92.1% | 107% | 94.8% | 95.7% | 115% | 117% | 102% | 104% | 102% | 105% | 86.1%
14 | CN(C)c1ccc(C#Cc2c(F)cccc2Cl)cc1 | 70.6% | 90.4% | 86.7% | 71.8% | 98.9% | 79.5% | 65.1% | 87.5% | 112% | 101% | 95.5% | 93.4% | 66.2% | 112% | 87.7% | 76.5% | 94.6% | 91.2% | 100%
15 | C=C1C(=O)O[C@H]2[C@H]1CC/C(C(=O)NCCCCCCCCNC(=O)/C1=C/CC[C@@]3(C)O[C@H]3[C@H]3OC(=O)C(=C)[C@@H]3CC1)=C\CC[C@@]1(C)O[C@@H]21 | 92.3% | 88.7% | 94.9% | 109% | 110% | 4.35% (active) | -64.5% (active) | 82.9% | 85.1% | 84.1% | 18.3% | 16.4% | 74.3% | 43.1% | 91.8% | 110% | 70.1% | 61.8% | 82.8%
16 | C=C1c2c(C)nn(-c3ccc(O)cc3)c2N(C)C23C[C@@H]1C1(C)c4c(C)nn(-c5ccc(O)cc5)c4N(C)C(C)(C[C@H]12)C3 (some centres undefined) | 50.4% | 11.8% | 59.4% | 37% | 20.1% | 7.18% (active) | 20.7% | 31.3% | 34.3% | 45% | 18.1% | 58.7% | 14.8% | 19.9% | 48% | 26.9% | 23.7% | 29.1% | 15.5%
